According to the supplement of paper PMC7261846:
Where a name gives a salt, the structure may show the parent alone. ± gives the uncertainty stated by the source.

Tested on: Candida albicans SNY425 biofilm
Assay: biofilm OD600 with compound plus antifungal (OD600 (absorbance)); higher = more biofilm remaining
[1] = assay detail: disruption of 24-h mature biofilm (compound + antifungal for a second 24 h)
[2] = assay detail: sustained inhibition (compound + antifungal during 90-min adherence and 24-h growth)

Row | SMILES | biofilm OD600 [1] | biofilm OD600 [2]
1 | Nc1ccc(CC(CC(=O)O)C(=O)O)cc1 [4-Amino-D, L-benzylsuccinic acid] + C[C@@H]1[C@H](O)[C@@H](C)/C=C/C=C/C=C/C=C/C=C/C=C/C=C/[C@H](O[C@@H]2O[C@H](C)[C@@H](O)[C@H](N)[C@@H]2O)C[C@@H]2O[C@](O)(C[C@@H](O)C[C@@H](O)[C@H](O)CC[C@@H](O)C[C@@H](O)CC(=O)O[C@H]1C)C[C@H](O)[C@H]2C(=O)O [amphotericin B] (first compound 12.5 µM) | 0.293 ± 0.0096 | 0.185 ± 0.0047
2 | CC(C)CC(=O)N[C@H](C(=O)N[C@H](C(=O)N[C@@H](CC(C)C)[C@@H](O)CC(=O)N[C@@H](C)C(=O)N[C@@H](CC(C)C)[C@@H](O)CC(=O)O)C(C)C)C(C)C [Pepstatin A] + CC[C@H](C)C[C@H](C)CCCCCCCCC(=O)N[C@H]1C[C@@H](O)[C@@H](NCCN)NC(=O)[C@@H]2[C@@H](O)CCN2C(=O)[C@H]([C@H](O)CCN)NC(=O)[C@H]([C@H](O)[C@@H](O)c2ccc(O)cc2)NC(=O)[C@@H]2C[C@@H](O)CN2C(=O)[C@H]([C@@H](C)O)NC1=O [caspofungin] (first compound 12.5 µM) | 0.264 ± 0.01 | 0.18 ± 0.013
3 | CC(C)CCNC(=O)[C@H](CC(C)C)NC(=O)[C@H]1O[C@@H]1C(=O)O + CC[C@H](C)C[C@H](C)CCCCCCCCC(=O)N[C@H]1C[C@@H](O)[C@@H](NCCN)NC(=O)[C@@H]2[C@@H](O)CCN2C(=O)[C@H]([C@H](O)CCN)NC(=O)[C@H]([C@H](O)[C@@H](O)c2ccc(O)cc2)NC(=O)[C@@H]2C[C@@H](O)CN2C(=O)[C@H]([C@@H](C)O)NC1=O [caspofungin] (first compound 12.5 µM) | 0.268 ± 0.0056 | 0.17 ± 0.01
4 | Nc1ccc(CC(CC(=O)O)C(=O)O)cc1 [4-Amino-D, L-benzylsuccinic acid] + CC[C@H](C)C[C@H](C)CCCCCCCCC(=O)N[C@H]1C[C@@H](O)[C@@H](NCCN)NC(=O)[C@@H]2[C@@H](O)CCN2C(=O)[C@H]([C@H](O)CCN)NC(=O)[C@H]([C@H](O)[C@@H](O)c2ccc(O)cc2)NC(=O)[C@@H]2C[C@@H](O)CN2C(=O)[C@H]([C@@H](C)O)NC1=O [caspofungin] (first compound 12.5 µM) | 0.295 ± 0.016 | 0.187 ± 0.0071
5 | CC(C)C[C@H](NC(=O)[C@@H](O)[C@H](N)Cc1ccccc1)C(=O)O [Bestatin·HCl] + CC[C@H](C)C[C@H](C)CCCCCCCCC(=O)N[C@H]1C[C@@H](O)[C@@H](NCCN)NC(=O)[C@@H]2[C@@H](O)CCN2C(=O)[C@H]([C@H](O)CCN)NC(=O)[C@H]([C@H](O)[C@@H](O)c2ccc(O)cc2)NC(=O)[C@@H]2C[C@@H](O)CN2C(=O)[C@H]([C@@H](C)O)NC1=O [caspofungin] (first compound 12.5 µM) | 0.283 ± 0.013 | 0.187 ± 0.0098
6 | CC1CNc2c(cccc2S(=O)(=O)N[C@@H](CCCNC(=N)N)C(=O)N2CC[C@@H](C)C[C@@H]2C(=O)O)C1 (stereo partly specified) [Argatroban] + C[C@@H]1[C@H](O)[C@@H](C)/C=C/C=C/C=C/C=C/C=C/C=C/C=C/[C@H](O[C@@H]2O[C@H](C)[C@@H](O)[C@H](N)[C@@H]2O)C[C@@H]2O[C@](O)(C[C@@H](O)C[C@@H](O)[C@H](O)CC[C@@H](O)C[C@@H](O)CC(=O)O[C@H]1C)C[C@H](O)[C@H]2C(=O)O [amphotericin B] (first compound 12.5 µM) | 0.3 ± 0.018 | 0.191 ± 0.0048
7 | CCCC[C@@H](C=O)NC(=O)OC(C)(C)C + C[C@@H]1[C@H](O)[C@@H](C)/C=C/C=C/C=C/C=C/C=C/C=C/C=C/[C@H](O[C@@H]2O[C@H](C)[C@@H](O)[C@H](N)[C@@H]2O)C[C@@H]2O[C@](O)(C[C@@H](O)C[C@@H](O)[C@H](O)CC[C@@H](O)C[C@@H](O)CC(=O)O[C@H]1C)C[C@H](O)[C@H]2C(=O)O [amphotericin B] (first compound 12.5 µM) | 0.259 ± 0.011 | 0.188 ± 0.0076
8 | CC1CNc2c(cccc2S(=O)(=O)N[C@@H](CCCNC(=N)N)C(=O)N2CC[C@@H](C)C[C@@H]2C(=O)O)C1 (stereo partly specified) [Argatroban] + OC(Cn1cncn1)(Cn1cncn1)c1ccc(F)cc1F [fluconazole] (first compound 12.5 µM) | 0.286 ± 0.011 | 0.113 ± 0.0066
9 | O=C[C@@H]1CCCN1C(=O)[C@@H]1CCCN1C(=O)OCc1ccccc1 [Z-Prolyl-prolinal] + OC(Cn1cncn1)(Cn1cncn1)c1ccc(F)cc1F [fluconazole] (first compound 12.5 µM) | 0.247 ± 0.013 | 0.0978 ± 0.0091
10 | CCC(C)[C@H](NS(=O)(=O)c1cccc2ccccc12)C(=O)N[C@H](C=O)Cc1c[nH]c2ccccc12 (stereo partly specified) + C[C@@H]1[C@H](O)[C@@H](C)/C=C/C=C/C=C/C=C/C=C/C=C/C=C/[C@H](O[C@@H]2O[C@H](C)[C@@H](O)[C@H](N)[C@@H]2O)C[C@@H]2O[C@](O)(C[C@@H](O)C[C@@H](O)[C@H](O)CC[C@@H](O)C[C@@H](O)CC(=O)O[C@H]1C)C[C@H](O)[C@H]2C(=O)O [amphotericin B] (first compound 12.5 µM) | 0.27 ± 0.0099 | 0.188 ± 0.0088
11 | COC(=O)N[C@H](C(=O)N[C@@H](Cc1ccccc1)[C@@H](O)CN(Cc1ccc(-c2ccccn2)cc1)NC(=O)[C@@H](NC(=O)OC)C(C)(C)C)C(C)(C)C [atazanavir] + C[C@@H]1[C@H](O)[C@@H](C)/C=C/C=C/C=C/C=C/C=C/C=C/C=C/[C@H](O[C@@H]2O[C@H](C)[C@@H](O)[C@H](N)[C@@H]2O)C[C@@H]2O[C@](O)(C[C@@H](O)C[C@@H](O)[C@H](O)CC[C@@H](O)C[C@@H](O)CC(=O)O[C@H]1C)C[C@H](O)[C@H]2C(=O)O [amphotericin B] (first compound 12.5 µM) | 0.286 ± 0.013 | 0.213 ± 0.0068
12 | CC1CNc2c(cccc2S(=O)(=O)N[C@@H](CCCNC(=N)N)C(=O)N2CC[C@@H](C)C[C@@H]2C(=O)O)C1 (stereo partly specified) [Argatroban] + CC[C@H](C)C[C@H](C)CCCCCCCCC(=O)N[C@H]1C[C@@H](O)[C@@H](NCCN)NC(=O)[C@@H]2[C@@H](O)CCN2C(=O)[C@H]([C@H](O)CCN)NC(=O)[C@H]([C@H](O)[C@@H](O)c2ccc(O)cc2)NC(=O)[C@@H]2C[C@@H](O)CN2C(=O)[C@H]([C@@H](C)O)NC1=O [caspofungin] (first compound 12.5 µM) | 0.285 ± 0.017 | 0.182 ± 0.0063
13 | NC(N)=NCCC[C@H](NC(=O)[C@@H]1CCCN1C(=O)[C@H](N)Cc1ccccc1)C(=O)CCl + C[C@@H]1[C@H](O)[C@@H](C)/C=C/C=C/C=C/C=C/C=C/C=C/C=C/[C@H](O[C@@H]2O[C@H](C)[C@@H](O)[C@H](N)[C@@H]2O)C[C@@H]2O[C@](O)(C[C@@H](O)C[C@@H](O)[C@H](O)CC[C@@H](O)C[C@@H](O)CC(=O)O[C@H]1C)C[C@H](O)[C@H]2C(=O)O [amphotericin B] (first compound 12.5 µM) | 0.291 ± 0.0073 | 0.213 ± 0.0082
14 | CCC(C)[C@H](NS(=O)(=O)c1cccc2ccccc12)C(=O)N[C@H](C=O)Cc1c[nH]c2ccccc12 (stereo partly specified) + CC[C@H](C)C[C@H](C)CCCCCCCCC(=O)N[C@H]1C[C@@H](O)[C@@H](NCCN)NC(=O)[C@@H]2[C@@H](O)CCN2C(=O)[C@H]([C@H](O)CCN)NC(=O)[C@H]([C@H](O)[C@@H](O)c2ccc(O)cc2)NC(=O)[C@@H]2C[C@@H](O)CN2C(=O)[C@H]([C@@H](C)O)NC1=O [caspofungin] (first compound 12.5 µM) | 0.253 ± 0.01 | 0.18 ± 0.0089
15 | CC1(C)C[C@@H]1C(=O)N/C(=C\CCCCSC[C@H](N)C(=O)O)C(=O)O [Cilastatin] + CC[C@H](C)C[C@H](C)CCCCCCCCC(=O)N[C@H]1C[C@@H](O)[C@@H](NCCN)NC(=O)[C@@H]2[C@@H](O)CCN2C(=O)[C@H]([C@H](O)CCN)NC(=O)[C@H]([C@H](O)[C@@H](O)c2ccc(O)cc2)NC(=O)[C@@H]2C[C@@H](O)CN2C(=O)[C@H]([C@@H](C)O)NC1=O [caspofungin] (first compound 12.5 µM) | 0.283 ± 0.0048 | 0.199 ± 0.02
16 | CC(C)(C)NC(=O)[C@@H]1C[C@@H]2CCCC[C@@H]2CN1C[C@@H](O)[C@H](Cc1ccccc1)NC(=O)[C@H](CC(N)=O)NC(=O)c1ccc2ccccc2n1 [saquinavir] + C[C@@H]1[C@H](O)[C@@H](C)/C=C/C=C/C=C/C=C/C=C/C=C/C=C/[C@H](O[C@@H]2O[C@H](C)[C@@H](O)[C@H](N)[C@@H]2O)C[C@@H]2O[C@](O)(C[C@@H](O)C[C@@H](O)[C@H](O)CC[C@@H](O)C[C@@H](O)CC(=O)O[C@H]1C)C[C@H](O)[C@H]2C(=O)O [amphotericin B] (first compound 12.5 µM) | 0.243 ± 0.0076 | 0.0922 ± 0.0023
17 | CC[C@H](C)[C@H](N)C(=O)N1CCSC1 [P32/98 hemifumarate salt] + C[C@@H]1[C@H](O)[C@@H](C)/C=C/C=C/C=C/C=C/C=C/C=C/C=C/[C@H](O[C@@H]2O[C@H](C)[C@@H](O)[C@H](N)[C@@H]2O)C[C@@H]2O[C@](O)(C[C@@H](O)C[C@@H](O)[C@H](O)CC[C@@H](O)C[C@@H](O)CC(=O)O[C@H]1C)C[C@H](O)[C@H]2C(=O)O [amphotericin B] (first compound 12.5 µM) | 0.259 ± 0.014 | 0.181 ± 0.0051
18 | CC(C)C[C@@H](C=O)NC(=O)[C@H](CC(C)C)NC(=O)[C@H](CC(C)C)NC(=O)OCc1ccccc1 + OC(Cn1cncn1)(Cn1cncn1)c1ccc(F)cc1F [fluconazole] (first compound 12.5 µM) | 0.277 ± 0.0062 | 0.148 ± 0.0097
